HT1080 IDH1KD tx = HT-1080 IDH1 knockdown cell toxicity (counter line); HT-1080 IDH1 knockdown viability, ATP luminescence, 48 h; 360,000 compounds, 2% hits; Potency, µM (top dose mostly 46.1 µM), for inactives: at the top dose activity, negative = toxicity, usual class: cytotoxic;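 note: potency is the fitted concentration of half-maximal effect; 0% = DMSO wells and -100% = cell-free medium wells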
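Using the IDH1-knockdown HT-1080 line run in the same batch and compound series as the NT line, viability after 48 h at 37 °C was determined by CellTiter-Glo luminescence and expressed as % activity.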
IL-1B inflam inh = inhibitors of inflammasome signaling (IL-1 beta secretion) | THP-1 LPS/ATP IL-1B secretion, AlphaLISA, 16 h; stronger effect = lower value | activity change, % at 57.5 µM | 360,000 compounds, 4.7% hits | AID 743279; in the data active = activity change below about -50%; inconclusive = mostly about -30% to -49%
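THP-1 cells pretreated 1 hr with compounds (up to 57.5 uM final), then stimulated with LPS (250 ng/mL final) plus ATP (1.25 mM final); secreted IL-1B measured by AlphaLISA after 16 hr, decreased signal indicating inhibition.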
HT1080-NT tox = kills 2HG-producing HT-1080-NT fibrosarcoma cells. HT-1080-NT fibrosarcoma viability, CellTiter-Glo ATP luminescence, 48 h. Potency, µM (titrated, usually from 46.1 µM), for the others: at the top dose activity, negative = less viability, usual class: cytotoxic. 360,000 compounds, 1.6% hits. AID 686970;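 note: NT is the 2HG producing partner of a matched IDH1 knockdown line; potency is the fitted concentration of half-maximal effect; 0% = DMSO-treated cells and -100% = media-only wells without cells; nearly all actives have a fitted effect of over 55% in size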
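HT-1080-NT; 750 cells/well; 5% FBS RPMI; 48 h compound, 37 degrees C; CellTiter-Glo luminescence; curve fitting and curve-class assignment.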
TDP1 cell CPT = DT40-hTDP1 cell growth loss with CPT. chicken DT40 Tdp1-/-;hTDP1 cells + 20 nM CPT, ATP luminescence, 48 h. AID 686979. Potency, µM (series often up to 46.2 µM), for inactives: top-dose activity change, negative = growth inhibition, most hits filed as inhibitors. 420,000 compounds, 12% hits; note: potency is the fitted concentration of half-maximal effect; nearly all actives have a fitted effect of over 55% in size
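Chicken DT40 Tdp1-/- cells stably complemented with human TDP1 were seeded at 400 cells/well in medium containing 20 nM camptothecin, exposed to pin-transferred compounds, and grown at 37 °C for at least 48 hr. Viability was read as ATP luminescence.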
TDP1 cell noCPT = qHTS for Inhibitors of human tyrosyl-DNA phosphodiesterase 1 (TDP1): qHTS in cells in absence of CPT. 420,000 compounds, 15% hits. Potency, µM (titrated, usually from 46.2 µM), for the others: at the top dose activity change, negative = growth inhibition, hits mostly inhibitors. DT40 Tdp1-/- hTDP1 cells, no CPT, ATP luminescence, 48 h; note: potency is the fitted concentration of half-maximal effect; nearly all actives have a fitted effect of over 55% in size
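Growth of hTDP1-complemented DT40 Tdp1-knockout cells is measured by ATP luminescence after at least 48 hr compound exposure at 37 °C, with DMSO substituting for the 20 nM CPT used in the parallel screen.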
* = called active by the depositor; i = inactive; ? = inconclusive; / = no result shown; [ ] = dose if it differs, or a comment. Most compounds without a hit are left out; they make up all but 19% or so of the library. Unless noted, calls come from the whole dose curve; as a rule, active = well fitted curve in the direction sought with a large enough effect; inconclusive = small, poorly fitted or top-dose-only effect, or another doubt; inactive = no such curve, though single readings can be large; an effect the other way counts as inactive or inconclusive. Unless noted, % is set by controls: 0 for no effect and ±100 for the full control effect.

SMILES	HT1080 IDH1KD tx	IL-1B inflam inh	HT1080-NT tox	TDP1 cell CPT	TDP1 cell noCPT
CC1=C(c2ccccc2)[N+](=O)C2(CCCC2)N1[O-]	-6%	12	-2%	-20%	7%
Cc1ccc(S(=O)(=O)Nc2ccc3cn[nH]c3c2)c(C)c1	-9%	42	-4%[9.24 µM]	?	-19%
COc1ccccc1/C=C/C(=O)NC(=S)NCC1CCCO1 (stereo not given)	0%	-62*	3%	-28%	?
CC(=O)c1nnn(-c2nc(N)nc(N(c3ccccc3)c3ccccc3)n2)c1C	13%	38	-1%	29µM*	15µM*
CN(C)C(CNC(=O)c1cccc(S(=O)(=O)N2CCN(c3ccc(F)cc3)CC2)c1)c1ccccc1 (stereo not given)	15µM*	-74*	?	15µM*	9.2µM*
COc1ccc(C)cc1NC(=O)CSc1nnc(COc2ccccc2)n1Cc1ccco1	-8%	-9	-22%	16µM*	21µM*
CCN(Cc1ccccc1)c1ccc(/C=N/NC(=S)NC(C)C)cc1	-1%	-10	-1%	2.6µM*	2.9µM*
CC1(C)CC(NC(=O)c2cc(Cl)ccc2Cl)CC(C)(C)N1	5%	-5	17%	10%	3%
CC(=O)N1CCC2(CC1)CN(c1ccncc1)C2	/	/	/	2%	-8%
CC1CCN(Cc2c(C(=O)N/N=C/c3cc(Br)ccc3O)nnn2-c2nonc2N)CC1	2.3µM*	110	3.7µM*	5.8µM*	5.8µM*
CCCCNC(=O)c1ccccc1Cl	-1%	-12	5%	-10%	-19%
CC(C)N1CCC(C)(C(=O)Nc2ccc(-n3cccc3)cc2)C1 (stereo not given)	0%	-17	1%	?	?
COc1ccc(CN(C(=O)c2cccs2)c2ccccc2)cc1	-2%	?	-5%	-12%	?
O=C(COc1ccc(Cl)cc1Cl)N(c1ccccn1)C1CCCCC1	-9%	-17	-12%	26µM*	?
Cc1[nH]n(-c2ccccc2)c(=O)c1C=Nc1cccc2cccnc12	?	56	-21%	0.65µM*	0.92µM*
CCN(C(=O)c1cc2c(=O)[nH]c3ccc(C)cc3c2s1)c1cccc(C)c1	10%	12	14%	?	18µM*
Cc1c(C)n(CCCN(C)C)c2ncnc(Nc3ccccc3)c12	-8%	-27	-10%	14%	23%
CSc1ccccc1OCc1cc(C(=O)NC2CCc3ccccc32)no1 (stereo not given)	0%	40	-9%	-11%	7%
CCCC(=O)Oc1c(Sc2ccc(Cl)cc2)c(C)nn1-c1ccccc1	/	/	/	21µM*	21µM*
COc1ccc(NC(=S)N/N=C/c2cccn2Cc2ccccc2F)cc1	?	40	?	14%	?
O=C(NCC(c1cccs1)S(=O)(=O)c1cccs1)c1ccccc1F (stereo not given)	/	/	/	-11%	?
CCc1ccc(OCCCn2c(CCNC(=O)C3CCCCC3)nc3ccccc32)cc1	/	/	/	?	-21%
COc1ccc(NC(=O)COC(=O)CCC(=O)c2cccs2)cc1OC	1%	44	0%	-8%	21%
O=C(Nc1ccccc1F)c1ccc([N+](=O)[O-])s1	?	-68*	?	21µM*	21µM*
COc1cccc(-c2cncnc2Nc2ccccc2)c1	/	/	/	-26%	?
COC(=O)c1ccccc1NC(=S)N(Cc1ccc2c(c1)OCO2)Cc1cc2ccc(C)cc2[nH]c1=O	-5%	-16	-7%	?	?

Screens (PubChem BioAssay)
